Screening results (PubChem)
In the library only some 10% were active in any assay of this set; here they are far more common.
CtBP-E1A blk: qHTS Assay for Inhibitors of the CtBP/E1A Interaction; activity change, % (concentration not given with the values); AlphaScreen GST-E1A/His-CtBP binding, 1536-well; hits give low values; hit rate 0.49% among 340,000; CtBP / adenovirus E1A interaction (AlphaScreen); in the data active = activity change below about -65%; inconclusive = mostly about -30% to -63%; also: % is scaled to controls: 0 for no effect and ±100 for the full control effect
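In 5 uL wells, 23 nL compound meets equimolar GST-E1A and His-CtBP (5X stock 125 nM each) for 2 h, 37 °C. Beads (5X, 50 ug/mL) then 1 h, 37 °C, dark.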
JMJD2A Tudor inh: qHTS Assay for Inhibitors of JMJD2A-Tudor Domain | Potency, µM (top dose mostly 114 µM), without a hit: top-dose activity change, negative = inhibition, actives largely listed as inhibitors | Lysine-specific demethylase 4A (Homo sapiens), O75164 | AlphaScreen JMJD2A-Tudor / H3K4me3 peptide binding | hit rate 4.4% among 390,000; also: potency is read from the fitted curve at half-maximal effect; % is scaled to controls: 0 for no effect and ±100 for the full control effect; nearly all actives have a fitted effect of over 50% in size
HP1b binding inh: HTS for Inhibitors of HP1-beta Chromodomain Interactions with Methylated Histone Tails | AID 540317, 2011 | Chromobox protein homolog 1 (Homo sapiens), P83916 | AlphaScreen HP1-beta / biotin-H3K9me3 peptide binding | Potency, µM (doses to about 114 µM), inactives show top-dose activity change, negative = inhibition, usual class: inhibitors | hit rate 0.56% among 390,000; also: potency is read from the fitted curve at half-maximal effect; nearly all actives have a fitted effect of over 70% in size
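AlphaScreen: HP1-beta (50 nM) preformed 30 min with biotin-H3(1-18)K9me3 peptide (50 nM) in PBS pH 7.4, 0.01% Tween-20. Compound added for 30 min at RT, then streptavidin donor/nickel chelate acceptor beads (10 ug/mL) for 30 min.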
Six1-Eya2 inh: qHTS Assay for Inhibitors of the Six1/Eya2 Interaction; hit rate 0.56% among 360,000; Homeobox protein SIX1 (Homo sapiens) + Protein phosphatase EYA2 (Homo sapiens), …; activity change, % (test concentration not listed); AlphaScreen GST-Six1/His-Eya2 binding, biochemical; hits give low values; in the data active = activity change below about -65%; inconclusive = mostly about -30% to -63%; also: % is scaled to controls: 0 for no effect and ±100 for the full control effect
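GST-Six1 + His-Eya2 (5X stock: 250/500 nM); Tris pH 8.0, 300 mM NaCl, 0.05% BSA, 0.02% Tween 20; GSH donor/Ni acceptor beads; 1 h 37 °C dark; AlphaScreen readout.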
BAZ2B block: qHTS Assay for Inhibitors of BAZ2B | Bromodomain adjacent to zinc finger domain protein 2B (Homo sapiens), Q9UIF8 | AlphaScreen BAZ2B-H3K14Ac peptide displacement | Potency, µM (series often up to 114 µM), for the others: at the highest dose activity change, negative = inhibition, usual class: inhibitors | hit rate 4.4% among 360,000 | AID 504333, 2011; also: potency is read from the fitted curve at half-maximal effect; % is scaled to controls: 0 for no effect and ±100 for the full control effect; nearly all actives have a fitted effect of over 60% in size
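In this displacement format the biotinylated H3(5-23) peptide acetylated at Lys14 serves as ligand at 50 nM, with BAZ2B at 50 nM in PBS pH 7.4 containing 0.01% Tween-20. Donor and acceptor beads are 10 ug/mL final.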
G9a block: qHTS Assay for Inhibitors of Histone Lysine Methyltransferase G9a. G9a H3K9 monomethylation, AlphaScreen, 2 h. Potency, µM (series often up to 102 µM), for the others: at the top dose activity, negative = inhibition, usual class: inhibitors. hit rate 8.8% among 350,000; also: potency is read from the fitted curve at half-maximal effect; % is scaled to controls: 0 for no effect and ±100 for the full control effect; nearly all actives have a fitted effect of over 75% in size
Target sequence (Q96KQ7 913-1193 limits assumed): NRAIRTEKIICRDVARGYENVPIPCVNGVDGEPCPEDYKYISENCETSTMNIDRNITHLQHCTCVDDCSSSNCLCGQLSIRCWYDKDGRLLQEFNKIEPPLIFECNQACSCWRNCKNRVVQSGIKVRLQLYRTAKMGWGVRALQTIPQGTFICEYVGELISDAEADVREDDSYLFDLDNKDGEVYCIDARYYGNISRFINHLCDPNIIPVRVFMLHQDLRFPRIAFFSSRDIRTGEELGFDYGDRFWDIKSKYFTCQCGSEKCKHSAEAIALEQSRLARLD
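AlphaScreen read-out: biotin-H3K9 peptide (500 nM) methylation by 20 nM enzyme with 20 uM SAM, 2 h at room temperature after 15 min compound preincubation; anti-monomethyl H3K9 antibody plus donor/acceptor beads, 10 min dark.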
12-hLO cuvette: Cuvette-Based Assay for Inhibitors of 12-hLO (12-human lipoxygenase): 8HQ Series - Round 1 | shares compounds with BAZ2B block | purified 12-hLO, cuvette UV 234 nm product formation | Potency, µM, hits mostly inhibitors | hit rate 60% among 35;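 active = compounds that slowed 12-hLO product formation enough to yield a measured IC50 potency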
JMJD2E inh-1: Inhibitors of Human Jumonji Domain Containing 2E (JMJD2E): 8HQs - Round 1; shares compounds with BAZ2B block; JMJD2E demethylase, FDH-coupled NADH fluorescence; Potency, µM (top dose mostly 57 µM), for the others: at the highest dose activity, negative = inhibition, actives largely listed as inhibitors; hit rate 89% among 130; AID 493212, 2011
Target sequence (B2RXH2 1-337 limits assumed): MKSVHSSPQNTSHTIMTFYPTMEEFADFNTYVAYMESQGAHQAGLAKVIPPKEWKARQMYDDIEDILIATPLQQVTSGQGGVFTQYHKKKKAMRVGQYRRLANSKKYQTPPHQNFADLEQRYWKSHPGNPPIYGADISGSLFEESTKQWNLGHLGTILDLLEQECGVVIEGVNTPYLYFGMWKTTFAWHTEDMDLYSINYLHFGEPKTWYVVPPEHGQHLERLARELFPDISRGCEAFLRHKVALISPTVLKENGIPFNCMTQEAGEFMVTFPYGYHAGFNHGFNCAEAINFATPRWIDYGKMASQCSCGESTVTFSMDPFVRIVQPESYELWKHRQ
JMJD2E inh-2: Confirmation qHTS Assay for Inhibitors of Human Jumonji Domain Containing 2E (JMJD2E); shares compounds with JMJD2A Tudor inh; Potency, µM (top dose mostly 56.8 µM), without a hit: at the highest dose activity change, negative = inhibition, most hits filed as inhibitors; Recombinant JMJD2E, FDH-coupled NADH fluorescence (FDH is formaldehyde dehydrogenase); hit rate 93% among 140
FDH inh: Counterscreen for JMJD2E Inhibitors: qHTS Assay for Inhibitors of Formaldehyde Dehydrogenase (FDH); hit rate 10% among 140; FDH enzyme assay, NADH fluorescence kinetic; AID 2680, 2010; shares compounds with JMJD2A Tudor inh; Potency, µM (top dose mostly 56.7 µM), inactives show top-dose activity, negative = inhibition, usual class: inhibitors
JMJD2E MALDI inh: MALDI-TOF-MS Assay for Inhibitors of Human Jumonji Domain Containing 2E (JMJD2E); shares compounds with JMJD2A Tudor inh; hit rate 90% among 45; recombinant JMJD2E demethylation, MALDI-TOF-MS; Potency, µM, actives largely listed as inhibitors; AID 2688, 2010;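 active = compounds whose IC50 for blocking JMJD2E demethylation is below 100 µM; inconclusive = dose dependent effect but IC50 above 100 µM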
Starred values were filed as active, the others as inactive; ? = inconclusive; . = no result shown; [ ] = dose if it differs, or a comment. Unless noted, calls follow the shape of the dose curve; as a rule, active = well fitted inhibition curve with a large enough effect; inconclusive = small, poorly fitted or top-dose-only effect; inactive = no such curve, though single readings can be large or run the other way.

SMILES	CtBP-E1A blk	JMJD2A Tudor inh	HP1b binding inh	Six1-Eya2 inh	BAZ2B block	G9a block	JMJD2E inh-1	JMJD2E inh-2	FDH inh	JMJD2E MALDI inh	others
Oc1ccc(COc2cccc3ccccc23)c2cccnc12	.	.	.	.	56µM*	?	10µM*	10µM*	-18%	.
CCOCCCn1c(=N)c(C(=O)NC2CCCC2)cc2c(=O)n3cccc(C)c3nc21	.	-18%	10%	.	0%	6%[59 µM]	.	.	.	.
Oc1cccc2c(-c3nn[nH]n3)ccnc12	.	13µM*	36%	.	3.2µM*	13%[12.7 µM]	18µM*	10µM*	-18%	18*
C/C(CCc1ccc2c(c1)OCO2)=N\NC(=S)NC(C)C	8	-34%	-15%	-1	?	?	.	.	.	.
Oc1cc(-c2ccc(N3CCCCC3)nc2)cc2cccnc12	.	-28%	58%	.	9%	-3%[12.7 µM]	26µM*	32µM*	-73%	.
CN1CCN(Cc2cc(COCc3ccccc3)c3cccnc3c2O)CC1	-94*	18µM*	4%	-89*	10µM*	?	6.3µM*	6.3µM*	-27%	.
COC(=O)c1ccc(O)c2ncccc12	.	.	.	.	.	.	20µM*	20µM*	-27%	.
CCN(CCCNC(=O)C1CCC(=O)N1Cc1ccc(C)cc1)c1cccc(C)c1 (configuration not stated)	1	?	-17%	-10	?	20%[0.501 µM]	.	.	.	.
CCC(=O)NC(c1ccc(C)cc1)c1cc([N+](=O)[O-])c2cccnc2c1O (configuration not stated)	-87*	22µM*	-16%	-85*	4µM*	?	13µM*	13µM*	-27%	.	12-hLO cuvette=2.3µM*
Cc1ccc(NCc2ccc(O)c3ncccc23)c(F)c1	.	18µM*	.	.	.	.	0.71µM*	8.1µM*	-9%	11*
CN1CCN(C2CCN(Cc3ccc(O)c4ncccc34)CC2)CC1	.	45µM*	-6%	.	8.9µM*	-43%[2.33 µM]	3.2µM*	3.2µM*	-9%	.
Oc1cc(Nc2cccnc2)cc2cccnc12	.	45µM*	44%	.	7.9µM*	-1%[12.7 µM]	32µM*	32µM*	-18%	30*
O=S(=O)(Nc1ccccc1)c1ccc(O)c2ncccc12	.	.	.	.	.	.	9.1µM*	9.1µM*	-27%	.
COc1ccc(NC(=O)C2=C(C)Nc3nc(CCCO)nn3C2c2ccc(O)cc2)cc1 (configuration not stated)	.	-19%	26%	.	0%	-4%[59 µM]	.	.	.	.
O=C(NCc1cccc(Cl)c1)c1oc(=O)c2ccccc2c1-c1ccccc1	.	-13%	18%	.	-6%	-1%[59 µM]	.	.	.	.
Cc1ccc(S(=O)(=O)Nc2ccc(N3CCOCC3)nc2)cc1	.	-14%[11.4 µM]	20%	8	-38%	?	.	.	.	.
COc1cc2nc(NCCC(C)C)n3nc(-c4ccccc4)nc3c2cc1OC	.	-13%	-10%	.	-10%	-13%[59 µM]	.	.	.	.
Cc1ccccc1C(=O)NNC(=O)c1ccc2nc[nH]c2c1	2	-18%	18%	-7	-34%	-7%[0.501 µM]	.	.	.	.
Oc1cc(NCCc2cccnc2)cc2cccnc12	.	40µM*	54%	.	5.6µM*	-47%[12.7 µM]	32µM*	32µM*	-27%	?
O=C(NCc1ccc(F)cc1)c1cnc(N2CCOCC2)c2ccccc12	.	1%	31%[57 µM]	.	11%	5%[59 µM]	.	.	.	.
O=C(O)c1cc(Br)c(O)c2ncccc12	.	.	.	.	.	.	0.0073µM*	?	-18%	.
Cc1cc2c(s1)c1cnn(Cc3cc(Cl)ccc3F)c(=O)c1n2C	.	-21%	.	.	.	.	.	.	.	.
CCOC(=O)c1cc(CC)sc1NC(=O)COc1ccccc1C	.	-5%	49%	.	1%	-26%[59 µM]	.	.	.	.
Oc1cc(-c2ccncc2)cc2cccnc12	.	45µM*	47%	.	2.8µM*	10%[12.7 µM]	32µM*	16µM*	-27%	23*
O=C(NC1CCCCC1)c1ccc(-c2ccccc2[N+](=O)[O-])o1	-17	?	-5%	-9	?	?	.	.	.	.
SMILES	CtBP-E1A blk	JMJD2A Tudor inh	HP1b binding inh	Six1-Eya2 inh	BAZ2B block	G9a block	JMJD2E inh-1	JMJD2E inh-2	FDH inh	JMJD2E MALDI inh	others
Oc1ccc(CNc2ccc(F)cc2Cl)c2cccnc12	.	56µM*	.	.	.	.	5.8µM*	1.1µM*	-18%	16*
Oc1ccc(/C=C/c2ccccc2F)c2cccnc12	.	?	.	.	.	.	11µM*	5.8µM*	-18%	37*
COc1cn(CC(=O)Nc2ccc(C)cc2)c(CN2CCCCC2)cc1=O	.	-3%	36%	.	5%	8%[59 µM]	.	.	.	.
OCc1cn(Cc2ccc(O)c3ncccc23)cn1	.	.	.	.	1µM*	-21%[12.7 µM]	11µM*	11µM*	-9%	.
Brc1ccccc1CN1CCC(N2CCCCC2)CC1	-1	-22%	12%	3	.	-40%[59 µM]	.	.	.	.
CC1Cc2cc(/C(O)=C3/C(=O)C(=O)N(Cc4cccnc4)C3c3cccc(O)c3)ccc2O1 (configuration not stated)	.	14%	61%	-13	-20%	?	.	.	.	.
COC(=O)c1c(NC(=O)Cc2coc3ccc(C(C)C)cc23)sc2c1CCC2	.	-18%	31%	.	?	?	.	.	.	.
